Bioassay records as filed in PubChem.
KB-3-1 tox: kills parental KB-3-1 adenocarcinoma cells. Potency, µM (titrated, usually from 46.1 µM), hits mostly cytotoxic. actives 1.4% (n = 400,000). AID 1347075. KB-3-1 viability, CellTiter-Glo ATP luminescence, 72 h; also: nearly all actives have a fitted effect of over 60% in size
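Cells are dispensed, compounds pinned in, plates held at 37 °C for 72 h, then CellTiter-Glo is added and luminescence read after 10 minutes. Cell line: parental KB-3-1 in phenol-red-free DMEM, 10% FBS.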
HT1080 IDH1KD tx: HT-1080 IDH1 knockdown cell toxicity (counter line); HT-1080 IDH1 knockdown viability, ATP luminescence, 48 h; Potency, µM (top dose mostly 46.1 µM), for inactives: top-dose activity, negative = toxicity, usual class: cytotoxic; actives 2% (n = 360,000); AID 686971;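 also: 0% = DMSO wells and -100% = cell-free medium wells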
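Assay cells: HT-1080 with IDH1 knockdown, 750 per well, RPMI/5% FBS. Exposure: 48 h at 37 °C following 2 h pre-incubation. Read: CellTiter-Glo luminescence; fitted concentration-response, curve class assigned.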
HT1080-NT tox: kills 2HG-producing HT-1080-NT fibrosarcoma cells; HT-1080-NT fibrosarcoma viability, CellTiter-Glo ATP luminescence, 48 h; Potency, µM (top dose mostly 46.1 µM), without a hit: top-dose activity, negative = less viability, actives largely listed as cytotoxic; actives 1.6% (n = 360,000);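 also: NT is the 2HG producing partner of a matched IDH1 knockdown line; 0% = DMSO-treated cells and -100% = media-only wells without cells; nearly all actives have a fitted effect of over 55% in size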
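HT-1080-NT fibrosarcoma cells (2HG-overproducing), 750 cells/well in RPMI with 5% FBS, dosed after 2 h and incubated 48 h at 37C. CellTiter-Glo luminescence normalized to DMSO and no-cell wells; concentration-response curves fitted and classed.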
KB-V1 MDR tox: KB-V1 MDR subline cytotoxicity; Potency, µM (doses to about 46.1 µM), hits mostly cytotoxic; KB-V1 MDR cells viability, CellTiter-Glo, 72 h; actives 3.4% (n = 400,000); also: nearly all actives have a fitted effect of over 60% in size
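KB-V1 cells (P-gp-expressing MDR subline of KB-3-1) in phenol-red-free DMEM with 10% FBS were exposed to library compounds over a concentration series for 72 h at 37 degrees C. Viability read by CellTiter-Glo luminescence; concentration-effect curves fitted after normalization.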
DT40 TDP1 CPT: growth inhibition of DT40 Tdp1-/-;hTDP1 cells with camptothecin (screen for TDP1 inhibitors) | chicken DT40 Tdp1-/-;hTDP1 cells + 20 nM CPT, ATP luminescence, 48 h | Potency, µM (doses to about 46.2 µM), for the others: at the top dose activity change, negative = growth inhibition, actives largely listed as inhibitors | actives 12% (n = 420,000); also: nearly all actives have a fitted effect of over 55% in size
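Chicken DT40 Tdp1-/- cells complemented with human TDP1, 400 cells/well, exposed to compounds plus 20 nM camptothecin for at least 48 h at 37 C; viability read as ATP content by CellTiter-Glo luminescence.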
DT40 TDP1 no CPT: qHTS for Inhibitors of human tyrosyl-DNA phosphodiesterase 1 (TDP1): qHTS in cells in absence of CPT; DT40 Tdp1-/- hTDP1 cells, no CPT, ATP luminescence, 48 h; Potency, µM (doses to about 46.2 µM), inactives show top-dose activity change, negative = growth inhibition, usual class: inhibitors; AID 686978, 2013; actives 15% (n = 420,000); also: nearly all actives have a fitted effect of over 55% in size
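Chicken DT40 Tdp1-/- cells complemented with human TDP1, screened without camptothecin (DMSO vehicle only), 400 cells/well. Compounds pin-transferred, cells incubated at 37 °C for at least 48 hr. Growth read as ATP-dependent luminescence (CellTiter-Glo, 30 min at RT).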
* marks the source's active call; other numbers are inactive results; i = inactive; ? = inconclusive; nt = no result shown; [ ] = another dose, or the depositor's remark. This is a sample that favours compounds with a hit; in the whole collection about 19% have one here. Calls follow the shape of the dose curve; as a rule, active = well fitted curve in the direction sought with a large enough effect; inconclusive = small, poorly fitted or top-dose-only effect, or another doubt; inactive = no such curve, though single readings can be large; an effect the other way counts as inactive or inconclusive. Unless noted, % is scaled to controls: 0 for no effect and ±100 for the full control effect; potency is read from the fitted curve at half-maximal effect.

SMILES	KB-3-1 tox	HT1080 IDH1KD tx	HT1080-NT tox	KB-V1 MDR tox	DT40 TDP1 CPT	DT40 TDP1 no CPT
COc1cc(OC)cc(-c2c(-c3cccs3)c3cc(-c4cnc(OC)nc4)ccc3n2C)c1	?	-2%	-1%	i	?	15µM*
COCCCNc1ncnc2c1cnn2-c1ccc(F)cc1	nt	nt	nt	nt	5.2µM*	5.8µM*
Cn1c(/C=C/c2cccc(Br)c2)nc2ccccc2c1=O	?	?	?	?	29µM*	?
CC(C)(C)c1ccc(C(=O)Nc2cccc(-n3cnnn3)c2)cc1	i	0%	14%	i	?	2.6µM*
CCc1ccc(OCc2cc(=O)n3c4c(sc3n2)CCCC4)cc1	i	nt	nt	i	-27%	?
CCOc1ccc(NC(=O)C2CSC(c3ccncc3)=N2)cc1 (centres undefined)	i	0%	-6%	i	23µM*	?
CCC1CCCCN1Cc1nc2c(c(=O)n(C)c(=O)n2C)n1CCC(C)C (centres undefined)	?	14%	1%	i	16µM*	15µM*
Cc1ccc(S(=O)(=O)NCCc2csc3nc(-c4ccccc4C)nn23)cc1	i	nt	nt	i	-23%	?
CC(C)NC(=O)c1cc(C(=O)c2cc(Cl)ccc2O)coc1=N	i	-10%	-3%	i	-20%	-2%
O=C(NCc1ccco1)C1CCN(C(=O)N2CCOc3ccc(Cl)cc32)CC1	i	nt	nt	i	-27%	?
N#CC1=C2SCC(O)(c3ccccc3)N2C(=O)CC1c1cccs1 (centres undefined)	0.73µM*	0.35µM*	0.63µM*	0.58µM*	1.2µM*	1µM*
CC1CCCC(C)N1CC(O)Cn1c2ccccc2c2ccccc21 (centres undefined)	i	1%	-2%	i	1.8µM*	2.6µM*
[O]=[Bi][O]C(=O)[O][Bi]=[O]	nt	nt	nt	nt	?	1%
CCn1c(C)cc(/C=C2/SC(=O)N(C(C)C(=O)OC)C2=O)c1C (centres undefined)	?	-9%	?	i	?	21µM*
CCOC(=O)c1c(NC(=O)COc2ccc(OC)cc2)sc(C(=O)N(CC)CC)c1C	nt	nt	nt	nt	?	7.3µM*
CCN(CC)C(=O)c1sc2c(c1C)c(=O)n(-c1ccc(C)c(C)c1)c(=O)n2Cc1cccc(Cl)c1	i	nt	nt	i	21µM*	?
COc1ccc(C(=O)N(O)c2ccccc2)cc1	nt	nt	nt	nt	26%[9.04 µM]	-6%[9.04 µM]
CCCc1cc(=O)oc2cc(OCC(=O)NCCc3c[nH]c4ccc(OC)cc34)ccc12	i	-24%	-22%	i	16µM*	15µM*
O=C(O)C1CCCN(S(=O)(=O)c2ccc(-c3ccc(=O)[nH]n3)s2)C1 (centres undefined)	i	7%	14%	i	-4%	32%
